Source: PubChem BioAssay (National Center for Advancing Translational Sciences (NCATS))
Most compounds without a hit are left out; they make up all but 19% or so of the library.
HepG2 tox = qHTS for Inhibitors of TGF-b: Cytotox Counterscreen; HepG2 CAGA-GFP viability, ATP luminescence, 18 h; Potency, µM (titrated, usually from 46.1 µM), usual class: cytotoxic; 410,000 compounds, 0.76% hits
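CellTiter-Glo luminescence gave cytotoxicity after 18 hours at 37 degrees C. The cells were HepG2 CAGA-GFP in 1% FBS DMEM, stimulated with 500 pg/mL TGF-beta after compound addition. %Activity was normalised to no-cell wells (complete cell-killing) and DMSO (no toxicity), and curves were fitted and classified.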
IL1B secr inh = qHTS for Inhibitors of Inflammasome Signaling: IL-1-beta AlphaLISA Primary Screen; THP-1 LPS/ATP IL-1B secretion, AlphaLISA, 16 h; stronger effect = lower value; 360,000 compounds, 4.7% hits; activity change, % at 57.5 µM; in the data active means activity change below about -50%; inconclusive means mostly about -30% to -49%
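Secreted IL-1B measured by AlphaLISA bead assay after 16 h compound exposure of THP-1 cells; compounds (final up to 57.5 uM) added 1 h before LPS (250 ng/mL) and ATP (1.25 mM) stimulation; lower signal means less secretion.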
TGFb SMAD3 inh = qHTS for Inhibitors of TGF-b | HepG2 CAGA-GFP TGF-b/SMAD3 reporter, GFP fluorescence, 18 h; TGF-beta stimulated, 500 pg/mL final | Potency, µM (doses to about 46.1 µM), actives largely listed as inhibitors | 410,000 compounds, 1.2% hits | AID 588855, 2011; further: nearly all actives have a fitted effect of over 65% in size
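HEPG2 CAGA-GFP cells (1000/well, DMEM with 1% FBS) were pre-incubated 2 h at 37 degrees C, given compound by pin tool, then stimulated with TGF-beta at 500 pg/mL final for 18 h before per-cell GFP fluorescence imaging.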
DT40 TDP1 no CPT = qHTS for Inhibitors of human tyrosyl-DNA phosphodiesterase 1 (TDP1): qHTS in cells in absence of CPT. DT40 Tdp1-/- hTDP1 cells, no CPT, ATP luminescence, 48 h. 420,000 compounds, 15% hits. Potency, µM (top dose mostly 46.2 µM), most hits filed as inhibitors; further: nearly all actives have a fitted effect of over 55% in size
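Stably hTDP1-transfected Tdp1-null chicken DT40 cells were treated with library compounds minus camptothecin and grown for at least 48 hr at 37 °C, after which cellular ATP was quantified by luminescence.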
TDP1 cell CPT = qHTS for Inhibitors of human tyrosyl-DNA phosphodiesterase 1 (TDP1): qHTS in cells in presence of CPT. Potency, µM (titrated, usually from 46.2 µM), usual class: inhibitors. 420,000 compounds, 12% hits. chicken DT40 Tdp1-/-;hTDP1 cells + 20 nM CPT, ATP luminescence, 48 h; further: nearly all actives have a fitted effect of over 55% in size
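Chicken DT40 Tdp1-/- cells complemented with human TDP1, 400 cells/well, exposed to compounds plus 20 nM camptothecin for at least 48 h at 37 C; viability read as ATP content by CellTiter-Glo luminescence.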
TDP1 block = qHTS Assay for Inhibitors of Tyrosyl-DNA Phosphodiesterase (TDP1). 350,000 compounds, 0.28% hits. Potency, µM (highest dose often 130 µM), most hits filed as inhibitors. Tyrosyl-DNA phosphodiesterase 1 (Homo sapiens), Q9NUW8. AID 485290, 2010. recombinant TDP1, AlphaScreen DNA substrate cleavage; further: nearly all actives have a fitted effect of over 40% in size
Target sequence (Q9NUW8 whole entry, looked up): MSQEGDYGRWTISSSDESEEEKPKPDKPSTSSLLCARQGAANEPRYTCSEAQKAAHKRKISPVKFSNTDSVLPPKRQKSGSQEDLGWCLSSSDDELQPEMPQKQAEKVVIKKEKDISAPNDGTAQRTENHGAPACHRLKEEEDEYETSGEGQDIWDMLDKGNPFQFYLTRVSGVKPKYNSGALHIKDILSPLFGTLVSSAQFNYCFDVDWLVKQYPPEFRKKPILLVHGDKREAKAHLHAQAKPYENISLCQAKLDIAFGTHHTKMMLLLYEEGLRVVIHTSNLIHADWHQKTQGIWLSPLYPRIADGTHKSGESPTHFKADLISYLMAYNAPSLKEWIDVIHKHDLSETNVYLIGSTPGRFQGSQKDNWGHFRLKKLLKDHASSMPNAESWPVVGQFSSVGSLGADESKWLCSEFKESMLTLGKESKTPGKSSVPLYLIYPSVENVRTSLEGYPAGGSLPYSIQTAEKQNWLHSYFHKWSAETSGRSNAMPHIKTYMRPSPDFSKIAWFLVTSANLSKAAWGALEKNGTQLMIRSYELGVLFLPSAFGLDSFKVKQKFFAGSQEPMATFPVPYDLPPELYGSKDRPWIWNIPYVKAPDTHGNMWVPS
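E. coli-derived human Tdp1, 1 nM final. Cpd preinc 15 min RT; substrate 15 nM final, 5 min RT; AS bead mix 10 ug/ml final, 10 min RT. Signal loss = tyrosine-FITC cleavage. No-enzyme wells = max signal.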
Numbers stand for hits; i = inactive; ? = inconclusive; nt = not tested or not shown; ! = not active in a repeat; [ ] = remark or other dose. Unless noted, the call rests on the fitted dose curve; in most records, active means well fitted curve in the direction sought with a large enough effect; inconclusive means small, poorly fitted or top-dose-only effect, or another doubt; inactive means no such curve, though single readings can be large; an effect the other way counts as inactive or inconclusive.

SMILES | HepG2 tox | IL1B secr inh | TGFb SMAD3 inh | DT40 TDP1 no CPT | TDP1 cell CPT | TDP1 block
Cc1ccc2nc(NCCc3ccccc3)c3nncn3c2c1 | i | i | i | i | i | i
Cc1ccc(Nc2nc3nonc3nc2Nc2cccc(C(F)(F)F)c2)cc1Cl | i | nt | ? | 0.46µM | 0.52µM | i
CCc1cc(C(c2ccc(F)cc2)N2CCOCC2)c(NC(=O)c2ccccc2)s1 (centres undefined) | i | ? | ? | ? | ? | i
Cc1ccc(NC(=O)CNCC2CCCCC2)cc1S(=O)(=O)N(C)C | i | i | ? | ? | 16µM | i
Cc1ccccc1C(=O)Nc1ccc(C(=O)OCc2cc(=O)n3c4c(sc3n2)CCCC4)cc1 | 8.91µM | nt | 11.2µM | ? | ? | i
O=C(Nc1cccnc1)c1cccc(S(=O)(=O)N2CCCCC2)c1 | i | i | i | i | i | i
CCn1c(SCC(=O)Nc2cc(C)on2)nc2sc3c(c2c1=O)CCCC3 | i | i | i | 6.51µM | ? | nt
COC(=O)c1sc2nc(CSc3nc4ccc(C)cc4[nH]3)[nH]c(=O)c2c1C | i | i | i | i | ? | i
O=C(C[C@@H]1C/C=C/CC[C@@H](Cc2ccc(F)cc2)C(=O)O[C@@H](c2ccccc2)CNC1=O)NCCO | i | i | ? | 18µM | ? | i
CC(=O)N1CCc2c(sc3c2c(=O)n(Cc2ccccc2)c(=O)n3Cc2ccc(Cl)cc2)C1 | i | nt | i | 29µM | ? | i
O=c1[nH][nH]cc1C=Nc1cc(Cl)ccc1O | i | i | i | ? | 21µM | i
COc1ccc2[nH]c3c(c2c1)CCN1C(=O)C(CC(=O)NCC24CC5CC(CC(C5)C2)C4)C[C@H](C(=O)N2CCOCC2)[C@@]31C (some centres undefined) | i | ? | ? | ? | ? | i
CNc1nc(Cl)nc2c1ncn2-c1ccccc1 | i | i | i | i | i | nt
Cc1cccc(-n2c(SCC(=O)NCc3ccc4c(c3)OCO4)nc3ccccc3c2=O)c1 | i | i | i | ? | ? | i
COc1ccc(CCNC(=O)CCCn2c(=O)c3ccccc3n(CC(=O)Nc3cccc(C)c3)c2=O)cc1OC | i | nt | ? | 18.4µM | ? | i
COc1cccc(Nc2nc(C)nc3c2oc2ccccc23)c1 | i | i | i | 20.6µM | ? | nt
CN1CCN(c2nc(-c3ccccc3)ncc2S(=O)(=O)c2ccccc2)CC1 | i | -52 | i | ? | i | i
CCOC(=O)c1c(C)[nH]c(C)c1S(=O)(=O)NCC(=O)Nc1cccc(C(F)(F)F)c1 | i | nt | i | i | ? | i
CC(=O)c1ccccc1-c1ccc2c(c1)CC(CNC(=O)c1cc(C)on1)O2 (centres undefined) | nt | nt | nt | ? | i[9.04 µM] | nt
O=C(CNC(=O)c1ccc(F)cc1)N/N=C/c1cc(Br)ccc1OCc1ccccc1 | i | ? | ? | ? | ? | i
CN(C)S(=O)(=O)c1cccc(-c2nn(-c3ccccc3)cc2/C=C(/C#N)C(=O)NCc2ccco2)c1 | i | i | i | ? | 18µM | i
O=C(c1ccco1)N1c2ccccc2Sc2ccccc21 | i | -50 | i | ? | ? | i
O=C1NC(=Nc2ccccc2Cl)S/C1=C\c1cccc([N+](=O)[O-])c1 | i | i | ? | ? | ? | nt
COc1ccc(-c2ccc3c(c2)C2CC3CCN2C(=O)C(C)(C)C)cc1 (centres undefined) | i | i | i | 21µM | ? | nt
COc1ccccc1N1CCN(CCn2c(=O)c3c(c4ccccc4n3C)n(C)c2=O)CC1 | nt | nt | nt | i | i | i
Cc1cc([N+](=O)[O-])ccc1N1C(=O)c2ccc(C(=O)Nc3ccccc3C(=O)O)cc2C1=O | i | i | i | i | i | nt
